Experimental findings from PubChem BioAssay (NCATS) are described below.

“And” between values parts separate entries of the source, which are not always exact repeats. Equal entries are not always repeated. Unmarked numbers belong to inactive results. Results filed as inconclusive are left out. The source made the active and inactive calls. Unless noted, calls follow the shape of the dose curve; as a rule, active = well fitted curve in either direction with a large enough effect (not every such curve was filed as active); inconclusive = small, poorly fitted or top-dose-only effect, or another doubt; inactive = flat fitted curve, though single readings scatter.

Assay [1] is described as follows: AP1 Signaling Pathway (AID 357).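 Also: ME-180 reporter cells stimulated with EGF at its EC50 level; % is scaled to controls: 0 for no effect and ±100 for the full control effect.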 To be noted: ME-180 AP-1-bla reporter, EGF-induced, beta-lactamase ratio, 5 h; series mostly up to 17.2 µM. In a few lines: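 AP-1-bla ME-180 cells, Opti-MEM + 0.5% dialyzed FBS, plated overnight 37 °C. Cpd titration + EC50 EGF, 5 h 37 °C. CCF4 2.5 h RT; ex 405, em 460/530 ratio → %activity, AC50.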
The target in assay [2] is Cytochrome P450 1A2 (Homo sapiens) (UniProt P05177). As to the kind of experiment: p450-cyp1a2 (AID 410; calls by dose curve; also: potency is read from the fitted curve at half-maximal effect;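 as to activity change, negative = inhibition: -100% = full effect of reference inhibitor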). To be noted: recombinant CYP1A2, luciferin-ME demethylation, luminescence; series mostly up to 57 µM. In a few lines:
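O-Demethylation of luciferin 6' methyl ether by human CYP1A2 is monitored as luciferase luminescence. Substrate sits at Km (100uM); enzyme is 20nM. Values are scaled to 57 uM furafylline as maximal inhibition.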

A short description of assay [3]: NFAT Signaling Pathway (AID 444).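 Also: carbachol stimulus at about its EC50 of 1 µM final; % is scaled to controls: 0 for no effect and ±100 for the full control effect.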 To be noted: Jurkat NFAT-bla M1, carbachol, beta-lactamase ratio, 5 h. In a few lines: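 Read-out: CCF4 FRET ratio (460 nm/530 nm) after 1 h RT dye loading, used for %activity and AC50 from titration series. Cells: Jurkat NFAT-β-lactamase/M1 line, treated with compound plus 1 uM carbachol for 5 h, 37 °C.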
Assay [4] in a line: Stat Signaling Pathway (AID 446).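 Also: ME-180 cervical cancer cells given 40 pM IL-6 alongside compound; SIE-controlled beta-lactamase reporter measured as 460/530 nm FRET emission ratio; % is scaled to controls: 0 for no effect and ±100 for the full control effect.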 To be noted: ME-180 (cervical carcinoma) SIE beta-lactamase reporter, IL-6 stimulated, 5 h. In a few lines:
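Compound effects on IL-6-induced STAT reporter activity were measured in ME-180 cells. After overnight culture, cells were co-treated with 40 pM IL-6 for 5 hrs before beta-lactamase substrate loading at room temperature.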

The target in assay [5] is Glucocorticoid receptor (Homo sapiens) (UniProt P04150). As to the kind of experiment: GR-GFP Redistribution (AID 450;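 active = compounds whose dose series gives a full or clear partial fitted curve of increased nuclear translocation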; also: potency is read from the fitted curve at half-maximal effect). Conditions: U2OS GR-GFP nuclear translocation, laser cytometry, 2 h.
Chain of Glucocorticoid receptor (Homo sapiens) (P04150 whole entry, looked up): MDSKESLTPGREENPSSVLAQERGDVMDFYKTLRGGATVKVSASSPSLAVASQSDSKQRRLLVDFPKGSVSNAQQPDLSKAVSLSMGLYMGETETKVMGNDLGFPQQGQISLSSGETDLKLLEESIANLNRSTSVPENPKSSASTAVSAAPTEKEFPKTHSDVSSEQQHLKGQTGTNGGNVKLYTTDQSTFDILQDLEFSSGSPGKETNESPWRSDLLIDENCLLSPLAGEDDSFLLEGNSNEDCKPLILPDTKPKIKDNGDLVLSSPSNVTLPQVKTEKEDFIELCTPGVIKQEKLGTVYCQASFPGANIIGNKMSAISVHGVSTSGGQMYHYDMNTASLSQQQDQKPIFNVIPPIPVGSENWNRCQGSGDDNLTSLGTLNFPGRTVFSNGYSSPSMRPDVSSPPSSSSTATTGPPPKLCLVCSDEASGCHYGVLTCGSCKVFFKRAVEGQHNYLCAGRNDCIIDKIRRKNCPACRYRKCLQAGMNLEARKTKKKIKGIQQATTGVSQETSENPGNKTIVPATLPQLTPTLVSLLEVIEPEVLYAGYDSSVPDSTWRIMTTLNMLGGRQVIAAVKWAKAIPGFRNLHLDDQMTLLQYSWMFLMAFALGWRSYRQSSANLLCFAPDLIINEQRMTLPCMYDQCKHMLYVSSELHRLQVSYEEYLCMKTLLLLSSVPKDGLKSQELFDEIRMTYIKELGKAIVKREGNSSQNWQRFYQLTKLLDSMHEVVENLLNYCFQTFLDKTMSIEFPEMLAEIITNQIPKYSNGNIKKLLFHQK
The target is the same in assay [6]. The assay is described as follows: GR-EFC Redistribution (AID 451; calls by dose curve; also: potency is read from the fitted curve at half-maximal effect). Conditions: CHO-K1 GR-EFC translocation, beta-gal luminescence, 2 h. The method in brief:
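Translocation of GR-ED fusion to nuclear EA restores b-gal, read by luminescence after 1 h room-temperature detection. Engineered CHO-K1 biosensor cells, 1,000/well, exposed 2 h at 37 C to titrations up to 46 uM final.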

The target of assay [7] is Mitogen-activated protein kinase 10 (Mus musculus) (UniProt Q61831). As to the kind of experiment: JNK3 AlphaScreen Assay (AID 530).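 Also: kinase came from lysate of stimulated human HepG2 cells; signal reports phosphorylation of biotinylated GST-cJun 1-79 at Ser73 with 10 µM ATP; % is scaled to controls: 0 for no effect and ±100 for the full control effect.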 Conditions: JNK3 lysate, c-Jun phosphorylation; series mostly up to 57.1 µM. In a few lines: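 qHTS titrations with 15 min compound pre-incubation before adding ATP (10 uM final). Read-out: AlphaScreen of Ser73-phosphorylated biotin-GST-cJun using HepG2 lysate JNK3 activated by IL-1β and TNFα.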
Background: Alpha assays give light when donor and acceptor beads are brought close together.

Assay [8] deals with Lysosomal acid glucosylceramidase (Homo sapiens) (UniProt P04062). The assay is described as follows: Glucocerebrosidase-p2 (AID 348; in the data active = potency below about 10 µM; also: potency is read from the fitted curve at half-maximal effect). To be noted: purified GBA, blue fluorogenic substrate, 40 min. In a few lines: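 Normal human glucocerebrosidase (0.2 nM) with blue fluorogenic substrate (80 uM final) in citrate/phosphate pH 5.9 with 10mM sodium taurocholate, 0.01% tween-20; 40 min RT, NaOH/glycine stop; fluorescence Ex 365/Em 440; AC50 from a titration from 0.6 nM upwards.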
Chain of Lysosomal acid glucosylceramidase (Homo sapiens) (P04062 whole entry, looked up): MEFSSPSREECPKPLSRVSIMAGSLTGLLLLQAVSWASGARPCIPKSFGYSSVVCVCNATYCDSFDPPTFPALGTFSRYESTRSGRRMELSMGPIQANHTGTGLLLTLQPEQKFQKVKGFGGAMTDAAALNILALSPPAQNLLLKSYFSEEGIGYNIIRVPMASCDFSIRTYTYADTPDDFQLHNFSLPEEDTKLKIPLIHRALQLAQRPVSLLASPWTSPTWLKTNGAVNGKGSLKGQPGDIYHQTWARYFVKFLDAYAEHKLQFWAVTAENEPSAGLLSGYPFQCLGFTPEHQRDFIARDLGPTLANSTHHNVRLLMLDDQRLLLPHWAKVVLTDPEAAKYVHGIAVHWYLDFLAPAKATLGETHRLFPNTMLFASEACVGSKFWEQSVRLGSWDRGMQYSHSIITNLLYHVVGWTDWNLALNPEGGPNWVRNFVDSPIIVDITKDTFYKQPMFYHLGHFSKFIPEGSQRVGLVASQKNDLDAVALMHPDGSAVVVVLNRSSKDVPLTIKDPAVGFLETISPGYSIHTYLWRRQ

Assay [9] is described as follows: Cell Viability - MRC5 (AID 434; calls by dose curve;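 also: potency is read from the fitted curve at half-maximal effect; potency reflects cytotoxicity seen as loss of intracellular ATP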). To be noted: MRC5 lung fibroblast viability, qHTS. In a few lines: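 AC50 values come from Hill-equation fits of intracellular ATP loss, measured by CellTiter-Glo luminescence. Normal lung fibroblasts (MRC5) had 40 hr compound treatment at 37 C, normalized between DMSO and 100 uM tamoxifen.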
For orientation: Quantitative high-throughput screening tests each substance at several concentrations.

Assay [10] in a line: Cell Viability - SK-N-SH (AID 435; calls by dose curve;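 also: potency is read from the fitted curve at half-maximal effect; compound exposure lasted 40 h at 37 °C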). To be noted: SK-N-SH neuroblastoma cell viability qHTS. The method in brief:
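Human neuroblastoma line, 40 h exposure at 37 °C, ATP quantified via luciferase luminescence; DMSO and 100 uM tamoxifen define 0 and 100% inhibition for AC50 fitting.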

A short description of assay [11]: Cell Viability - N2a (AID 540; active = well fitted cell-killing curve with a large enough effect;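 also: cells exposed to compound for 40 h at 37 °C; plate controls were DMSO alone for no effect and tamoxifen control for full effect; nearly all actives have a fitted effect of over 45% in size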). Conditions: N2a mouse neuroblastoma cell viability; at 92.2 µM (top of the series). In a few lines: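 Cytotoxicity was scored as loss of cellular ATP in N2a cells, a mouse neuroblastoma line. Compounds are applied in a qHTS concentration series for 40 hr at 37 °C.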
Assay [12] in a line: Cell Viability - NIH 3T3 (AID 541; active = well fitted cell-killing curve with a large enough effect; also: potency is read from the fitted curve at half-maximal effect; nearly all actives have a fitted effect of over 25% in size). Conditions: NIH 3T3 cell viability, qHTS; activity change, negative = cytotoxicity: at 92.2 µM (top of the series). The method in brief: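 Cells seeded at 1000/well, rested 5 hr at 37 °C, then dosed and incubated 40 hr at 37 °C. CellTiter-Glo added, 20 min room temperature, luminescence read. AC50 by Hill fit.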
Assay [13] is described as follows: Cell Viability - H-4-II-E (AID 543; active = well fitted cell-killing curve with a large enough effect; also: potency is read from the fitted curve at half-maximal effect; nearly all actives have a fitted effect of over 35% in size). To be noted: H-4-II-E rat hepatoma viability; series mostly up to 92.2 µM. In a few lines:
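Cells seeded at 1500 per well and rested 5 hr; compounds added; 40 hr incubation at 37 °C; CellTiter-Glo added, 20 min at room temperature; luminescence read. Hill-equation fits gave AC50.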

Assay [14] in a line: Cell Viability - SH-SY5Y (AID 544; active = well fitted cell-killing curve with a large enough effect; also: potency is read from the fitted curve at half-maximal effect; nearly all actives have a fitted effect of over 55% in size). To be noted: SH-SY5Y neuroblastoma cell viability; viability change, negative = cytotoxic: at 92.2 µM (top of the series). The method in brief: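 Cells were plated at 1500 per well and allowed 5 hr at 37 °C. Compounds were added across a concentration range and incubated 40 hr at 37 °C. CellTiter-Glo was added for 20 min at room temperature before luminescence reading.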

The nature of assay [15]: Cell Viability - Renal Proximal Tubule (AID 545; active = well fitted cell-killing curve with a large enough effect;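 also: 0% = DMSO only and -100% = 100 µM tamoxifen; nearly all actives have a fitted effect of over 40% in size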). Conditions: renal proximal tubule cells viability; at 91.7 µM (top of the series) unless noted. In a few lines:
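In this qHTS format, normal rat kidney-derived proximal tubule cells in complete culture medium receive compound titrations, then sit 40 hours at 37 °C before luciferase-based ATP quantitation; potency is reported as AC50 from concentration-response curves.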

Assay [16] can be described thus: Cell Viability - Mesenchymal (AID 546; active = well fitted cell-killing curve with a large enough effect;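 also: cells exposed to compound for 40 hours before reading; 0% = DMSO only and -100% = 100 µM tamoxifen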). To be noted: mesenchymal cells viability, qHTS; series mostly up to 91.7 µM. In a few lines:
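CellTiter-Glo luminescence (intracellular ATP, 20 min room temperature) after 40 hr compound exposure at 37 °C of 1000 glomerulus-derived human kidney mesenchymal cells/well; AC50 values obtained by fitting qHTS concentration-response data to the Hill equation.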

Chain of Cytochrome P450 1A2 (Homo sapiens) (P05177 whole entry, looked up): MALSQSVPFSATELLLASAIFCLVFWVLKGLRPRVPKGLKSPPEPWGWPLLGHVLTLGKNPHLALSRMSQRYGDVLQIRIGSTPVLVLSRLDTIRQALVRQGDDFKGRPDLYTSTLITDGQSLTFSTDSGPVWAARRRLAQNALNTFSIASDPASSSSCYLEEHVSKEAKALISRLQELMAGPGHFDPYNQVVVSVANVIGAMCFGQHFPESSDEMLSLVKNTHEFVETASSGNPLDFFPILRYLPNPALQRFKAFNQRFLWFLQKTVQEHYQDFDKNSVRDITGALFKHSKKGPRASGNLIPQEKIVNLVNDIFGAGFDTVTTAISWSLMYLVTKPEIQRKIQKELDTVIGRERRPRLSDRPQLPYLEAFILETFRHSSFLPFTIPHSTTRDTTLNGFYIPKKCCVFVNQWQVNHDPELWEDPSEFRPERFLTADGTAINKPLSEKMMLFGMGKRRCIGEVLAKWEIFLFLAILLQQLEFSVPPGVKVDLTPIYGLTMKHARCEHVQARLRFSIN

On to `NCC1(CC(=O)O)CCCCC1`, for which the outcome in [1] and in assay [7] was inactive. In [2], the Potency entry is “inactive”. For the same compound, the activity change, negative = inhibition is -5.52% and 10.6% in [3] (at 17.2 µM (top of the series)); 3.24% in [3] (at 38 µM (top of the series)). Further, the activity, negative = inhibition in assay [4] (at 17.2 µM (top of the series)) was -0.102% and 1.2%; in [4] (at 38 µM (top of the series)), -12.4%. Moreover, the Potency in [5] is > 46 µM and > 20.6 µM; in assay [6] it was > 46 µM and > 20.6 µM.

On to `COc1ccc(Cc2nccc3cc(OC)c(OC)cc23)cc1OC`, for which the outcome in [1] was inactive. Further, the activity change, negative = inhibition in assay [3] (at 17.2 µM (top of the series)) was -29.4%. The activity, negative = inhibition in assay [4] (at 17.2 µM (top of the series)) is -7.28%; in assay [4] (at 38 µM (top of the series)), -33.5%.

On to `Cc1ccc(S(=O)(=O)N[C@@H](CCCCN)C(=O)CCl)cc1`, for which the result in assay [1] and in assay [7] was inactive. In assay [2], the Potency entry was “inactive”. Moreover, the activity change, negative = inhibition in assay [3] (at 38 µM (top of the series)) is -22.6%. For the same compound, the activity, negative = inhibition in assay [4] (at 38 µM (top of the series)) was -67% (active). The Potency in assay [5] and in [6] was more than 46 µM in each case.

Regarding `N[C@@H]1C[C@H]1c1ccccc1`, the outcome in assay [1] and in assay [7] was inactive. The Potency in [2] is 15.8 µM (active). Also, in assay [3] (at 38 µM (top of the series)), the activity change, negative = inhibition was -3.2%. Besides, the activity, negative = inhibition in assay [4] (at 38 µM (top of the series)) is 20.3%.

With `CC[C@@H](CO)NC(=O)[C@@H]1C=C2c3cccc4c3c(cn4C)C[C@H]2N(C)C1`, the outcome in assay [1] was inactive. Moreover, in [3] (at 17.2 µM (top of the series)), the activity change, negative = inhibition is -12.8%.

Turning to `Oc1cccc2cccnc12`, the Potency in [8] is more than 11.4 µM; in [9], more than 92 µM; in assay [10], 24.4 µM (active) and 28.1 µM (active); in assay [12] it was 12.6 µM (active) and 10 µM (active); in assay [13], 39.8 µM (active); in assay [14], 3.98 µM (active). Also, the figures for the activity change, negative = inhibition in assay [2] and in assay [3] (at 7.69 µM (top of the series)) were -20% [at 11.4 µM] and 3.84%, respectively. In addition, in assay [4] (at 7.69 µM (top of the series)), the activity, negative = inhibition was -1.23%. Besides, the compound was called inactive in assay [7] and in [16]. Further, the activity change, negative = cytotoxicity in assay [11] was -89.1% (active); in assay [15] it was -13.9% and -16.1%.

Regarding `CCn1cc(C(=O)O)c(=O)c2ccc(C)nc21`, the result in assay [1] and in [7] was inactive. In addition, the activity change, negative = inhibition in [3] (at 17.2 µM (top of the series)) was -8.77% and -6.5%; in assay [3] (at 38 µM (top of the series)), 12.2%. Moreover, the activity, negative = inhibition in [4] (at 17.2 µM (top of the series)) is 10.7% and -2.6%; in assay [4] (at 38 µM (top of the series)), -7%.

For `CCCN1CCC[C@@H]2Cc3nc(N)ncc3C[C@H]21`, the outcome in [1] and in assay [7] was inactive. Also, the Potency entry in assay [2] is “inactive”. The activity change, negative = inhibition in assay [3] (at 38 µM (top of the series)) is -3.63%. For the same compound, the activity, negative = inhibition in [4] (at 38 µM (top of the series)) is -19.8%.

Regarding `NN=C(N)N`, the outcome in assay [1] and in [7] was inactive. Besides, in assay [2], the Potency entry is “inactive”. In [3] (at 38 µM (top of the series)), the activity change, negative = inhibition was 2.99% and 1.19%. Further, in assay [4] (at 38 µM (top of the series)), the activity, negative = inhibition is 13% and 15.8%.

Consider `COc1ccccc1N1CCNCC1`, for which the result in [1] was inactive. In addition, the Potency entry in assay [2] was “inactive”. For the same compound, the activity change, negative = inhibition in [3] (at 38 µM (top of the series)) was -22.1%. The activity, negative = inhibition in assay [4] (at 38 µM (top of the series)) was 16.4%. Also, the Potency in assay [5] and in assay [6] was more than 46 µM in each case.

As to `CC[N+]1(C)CCCC(OC(=O)C(O)(c2ccccc2)c2ccccc2)C1` (stereo not given), the result in [1] was inactive. Further, the activity change, negative = inhibition in assay [3] (at 17.2 µM (top of the series)) is -75.8% (active). In [4] (at 17.2 µM (top of the series)), the activity, negative = inhibition is -1.5%. Also, in [5], the Potency is more than 20.6 µM.

In the case of `O=[N+]([O-])c1cc([As](=O)(O)O)ccc1O`, the result in assay [1] and in assay [7] was inactive. Also, in assay [2], the Potency result was “inactive”. Moreover, the activity change, negative = inhibition in assay [3] (at 17.2 µM (top of the series)) was -8.47%. For the same compound, in [4] (at 17.2 µM (top of the series)), the activity, negative = inhibition is 10.9%. Besides, the Potency in assay [5] and in assay [6] was more than 20.6 µM each time.

Take `Clc1cccc(N2CCNCC2)c1`: the outcome in [1] and in [7] was inactive. The figures for the Potency in assay [2], in assay [5] and in assay [6] were 15.8 µM (active), more than 46 µM and more than 46 µM, respectively. In [3] (at 38 µM (top of the series)), the activity change, negative = inhibition is -4.86%. For the same compound, the activity, negative = inhibition in assay [4] (at 38 µM (top of the series)) was 3.38%.
